Experimental findings from the supplement of paper PMC9262897, “Low-cost anti-mycobacterial drug discovery using engineered E. coli” (Nature Communications, 2022) are described below.

Counter-ions that a name gives are not always drawn. ± gives the standard deviation of the averaged measurements.

The subject of this test is E. coli TESEC Alr+ wild-type control. Put plainly: growth (OD600 after 10 h); higher = more growth (less inhibition). The note with it: compound 0.1 mM; raw OD600 reference: median of DMSO wells 0.49, cell-free background 0.052. The protocol:
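TESEC Mtb Alr E. coli (ΔaraC ΔtolC ΔentC Δalr ΔdadX, arabinose-inducible Mtb Alr) or the Alr+ wild-type control strain, grown in defined M9-fructose medium without D-alanine in 96-well plates with Prestwick library compounds at 0.1 mM and 1% DMSO. Low Alr induction is 0.1 µM arabinose and high induction is 10 mM arabinose.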
For `NC(=O)CN1CCCC1=O` [Piracetam], the growth came to 0.491 ± 0.12.

Molecule `COc1ccc2c(c1)[C@]13CCCC[C@@H]1[C@H](C2)N(C)CC3` [Dextromethorphan hydrobromide monohydrate] gave a growth of 0.469 ± 0.03.

`CC(C)(C)NCC(O)c1cc(Cl)c(N)c(Cl)c1` (stereo not given) [Clenbuterol hydrochloride] displayed a growth of 0.605 ± 0.12.

As for `CC(=O)[C@H]1CC[C@H]2[C@@H]3CC[C@H]4C[C@H](O)CC[C@]4(C)[C@H]3C(=O)C[C@]12C` [Alfaxalone], the growth worked out at 0.3925 ± 0.0021.

`CCCCCC[C@H]1C(=O)O[C@H](C)[C@H](NC(=O)c2cccc(NC=O)c2O)C(=O)O[C@@H](C)[C@@H]1OC(=O)CC(C)C` [Antimycin A] gave a growth of 0.428 ± 0.022.

On to `CCC1(C)CC(=O)NC(=O)C1` [Bemegride], for which the growth was 0.467 ± 0.024.

Consider `S=C(NC1CCCCC1)N1CCC(c2cnc[nH]2)CC1` [Thioperamide maleate], for which the growth is 0.561 ± 0.066.

In turn, `CC[C@@]1([C@@H]2O[C@@H]([C@H]3O[C@@](O)(CO)[C@H](C)C[C@@H]3C)C[C@@H]2C)CC[C@H]([C@]2(C)CC[C@]3(C[C@H](O)[C@@H](C)[C@@H]([C@@H](C)[C@@H](OC)[C@H](C)C(=O)O)O3)O2)O1` [Monensin sodium salt] gave a growth of 0.408 ± 0.05.

`NCCCNCCSP(=O)(O)O` [Amifostine] gave a growth of 0.627 ± 0.013.

`CN1[C@@H]2CC[C@H]1C[C@@H](OC1c3ccccc3CCc3ccccc31)C2` [Deptropine citrate] displayed a growth of 0.04883 ± 0.00038.

Consider `NCC1(CC(=O)O)CCCCC1` [Gabapentin], for which the growth stood at 0.565 ± 0.076.

On to `O=c1[nH]c2ccccc2n1CCCN1CCC(n2c(=O)[nH]c3cc(Cl)ccc32)CC1` [Domperidone], for which the growth was 0.406 ± 0.011.

With `CC(C)C[C@H]1C(=O)N2CCC[C@H]2[C@]2(O)O[C@](NC(=O)[C@@H]3C=C4c5cccc6[nH]c(Br)c(c56)C[C@H]4N(C)C3)(C(C)C)C(=O)N12` [Bromocryptine mesylate], the growth stood at 0.511 ± 0.046.

For the molecule `CC(N)C(O)c1ccccc1` (stereo not given) [Phenylpropanolamine hydrochloride], the growth came out at 0.527 ± 0.077.

Molecule `CCC1(CC)C(=O)C=CNC1=O` [Pyrithyldione] gave a growth of 0.458 ± 0.024.

In turn, `C=C(C)[C@@H]1[C@H]2OC(=O)[C@@H]1[C@]1(O)C[C@H]3O[C@]34C(=O)O[C@H]2[C@]14C` [Picrotoxinin] gave a growth of 0.479 ± 0.082.

The molecule `C=C1C[C@@H]2[C@H](CC[C@]3(C)C(=O)CC[C@@H]23)[C@@]2(C)C=CC(=O)C=C12` [Exemestane] showed a growth of 0.322 ± 0.0079.

`CN1C[C@H](CNC(=O)OCc2ccccc2)C[C@@H]2c3cccc4c3c(cn4C)C[C@H]21` [Metergoline]: the growth was 0.04927 ± 5.8e-05.

As for `Cc1cc(C(C#N)c2ccc(Cl)cc2)c(Cl)cc1NC(=O)c1cc(I)cc(I)c1O` (stereo not given) [Closantel], the growth was found to be 0.128 ± 0.012.

In turn, `COc1cc2c(cc1OC)C(C)NCC2` (stereo not given) gave a growth of 0.453 ± 0.034.

In turn, `CC[N+]1(C)CCCC(OC(=O)C(O)(c2ccccc2)c2ccccc2)C1` (stereo not given) [Pipenzolate bromide] returned a growth of 0.424 ± 0.016.

Take `C[C@]12CCC(=O)C(O)=C1CC[C@@H]1[C@@H]2CC[C@]2(C)C(=O)CC[C@@H]12` [Formestane]: the growth was determined as 0.392 ± 0.026.

`COc1ccc(CCN)cc1OC` [Homoveratrylamine] gave a growth of 0.563 ± 0.069.

Regarding `CN1C(=O)CCS(=O)(=O)C1c1ccc(Cl)cc1` (stereo not given) [Chlormezanone], the growth stood at 0.615 ± 0.1.

The molecule `C[C@]12CC[C@@H]3c4ccc(OC(=O)N(CCCl)CCCl)cc4CC[C@H]3[C@@H]1CC[C@@H]2O` [Estramustine] displayed a growth of 0.399 ± 0.008.

Turning to `CN1[C@@H]2CC[C@H]1C[C@@H](OC(=O)C(CO)c1ccccc1)C2` (stereo not given in full) [Atropine sulfate monohydrate], the growth amounted to 0.418 ± 0.017.

`O[C@@H]1CCCC[C@H]1N1CCC(c2ccccc2)CC1` [L(-)-vesamicol hydrochloride] came in with a growth of 0.521 ± 0.091.

Molecule `CCCC[N+]1(C)[C@@H]2CC(OC(=O)[C@H](CO)c3ccccc3)C[C@H]1[C@@H]1O[C@@H]12` (stereo not given in full) [Butylscopolammonium (n-) bromide] returned a growth of 0.531 ± 0.1.

Take `CC(C)N(CCC(C(N)=O)(c1ccccc1)c1ccccn1)C(C)C` (stereo not given) [Disopyramide]: the growth was 0.543 ± 0.056.

As for `C[C@]12Cc3c[nH]nc3C[C@@H]1CC[C@@H]1[C@@H]2CC[C@@]2(C)[C@H]1CC[C@]2(C)O` [Stanozolol], the growth came out at 0.47 ± 0.038.

Molecule `C[N+](C)(C)CCCCCCCCCC[N+](C)(C)C` [Decamethonium bromide] gave a growth of 0.417 ± 0.017.

With `CCN(CC)C(C)C(=O)c1ccccc1` (stereo not given) [Amfepramone hydrochloride], the growth turned out to be 0.556 ± 0.038.

`CN1C[C@H](C(=O)N[C@]2(C)O[C@@]3(O)[C@@H]4CCCN4C(=O)[C@H](Cc4ccccc4)N3C2=O)C[C@@H]2c3cccc4[nH]cc(c34)C[C@H]21` [Dihydroergotamine tartrate] registered a growth of 0.1077 ± 0.001.

For `O=[N+]([O-])O[C@H]1CO[C@H]2[C@@H]1OC[C@H]2O[N+](=O)[O-]` [Isosorbide dinitrate], the growth was 0.474 ± 0.092.

As to `CCOC(=O)c1cncn1[C@H](C)c1ccccc1` [Etomidate], the growth was 0.397 ± 0.013.

Turning to `O=C(CCCN1CCC2(CC1)C(=O)NCN2c1ccccc1)c1ccc(F)cc1` [Spiperone], the growth is 0.509 ± 0.042.

In turn, `COc1cccc(C2(O)CCCCC2CN(C)C)c1` (stereo not given) [Tramadol hydrochloride] registered a growth of 0.476 ± 0.013.

Turning to `CO[C@]12C[C@@H](COC(=O)c3cncc(Br)c3)CN(C)[C@@H]1Cc1cn(C)c3cccc2c13` [Nicergoline], the growth came out at 0.481 ± 0.049.

The molecule `Fc1ccc(C(OCCN2CCN(CCCc3ccccc3)CC2)c2ccc(F)cc2)cc1` displayed a growth of 0.04777 ± 0.00025.

On to `C[C@@H]1O[C@@H](O[C@@H]2C=C3CC[C@@H]4[C@H](CC[C@]5(C)[C@@H](c6ccc(=O)oc6)CC[C@]45O)[C@@]3(C)CC2)[C@H](O)[C@H](O)[C@H]1O` [Proscillaridin A], for which the growth came out at 0.626 ± 0.018.
